Experiment [1] addresses rat Monoamine Oxidase, MAO-B, Central (MAOBC), Maob (gene 25750) (UniProt P19643). The experiment is described as follows: NVS_ENZ_rMAOBC: NovaScreen (NVS) Enzymatic Assay for rat Monoamine Oxidase, MAO-B, Central (MAOBC) (AID 2283238). The procedure, abridged: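 Rat brain tissue extract served as the cell-free MAO-B source; enzyme activity was read by scintillation counting 1.17 hours after compound addition. Loss of signal versus DMSO baseline was fitted; primary single-concentration screen at 25 uM, follow-up concentration-response up to 50 uM.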

Experiment [2] concerns the target Adenosine receptor A1 (Bos taurus) (UniProt P28190). The experiment is described as follows: NVS_GPCR_bAdoR_NonSelective: NovaScreen (NVS) G Protein-Coupled Receptor Assay for bovine Adenosine Receptor (AdoR), Non-selective Binding (AID 2283244). An outline of the steps:
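Bovine striatal membranes, radioligand displacement binding, 1 h after dosing, filter-based scintillation counting. Screened in duplicate at 25 uM, then concentration-response up to 50 uM; loss of specific binding relative to DMSO.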

In experiment [3] the test system is rat Monoamine Oxidase, MAO-A, Central (MAOAC), gene 29253. The experiment is described as follows: NVS_ENZ_rMAOAC: NovaScreen (NVS) Enzymatic Assay for rat Monoamine Oxidase, MAO-A, Central (MAOAC) (AID 2283243).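 Further: potency refers to inhibition seen as signal drop below DMSO baseline.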 The procedure, abridged: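 Inhibition of rat brain-derived MAO-A was read by scintillation counting after 1.5 h exposure. Compounds screened first at 25 uM in duplicate, then in dose series if active.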

The target of experiment [4] is human Serotonin, 5-Hydroxytryptamine Receptor 6 (5HT6), HTR6 (gene 3362) (UniProt P50406). The experiment is described as follows: NVS_GPCR_h5HT6: NovaScreen (NVS) G Protein-Coupled Receptor Assay for human Serotonin, 5-Hydroxytryptamine Receptor 6 (5HT6) (AID 2283253). An outline of the steps: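 Radioligand binding to 5HT6 in HEK293-derived membranes, cell-free, 1 h after dosing; bound ligand measured by filter-based scintillation counting. Primary screen in duplicate at 25 uM; actives retested in concentration series.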

The subject of experiment [5] is guinea pig Leukotriene B4 Receptor (LTB4), gene 100379538. The experiment is described as follows: NVS_GPCR_gLTB4: NovaScreen (NVS) G Protein-Coupled Receptor Assay for guinea pig Leukotriene B4 Receptor (LTB4) (AID 2283247). The procedure, abridged: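 Radioligand displacement on guinea pig spleen membranes, filter-based scintillation counting 2 h after dosing. Primary duplicate single point at 25 uM; hits over threshold (e.g. 30% inhibition) run in concentration-response up to 50 uM, DMSO baseline.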

Experiment [6] deals with human Serotonin, 5-Hydroxytryptamine Receptor 2A (5HT2A), HTR2A (gene 3356) (UniProt P28223). The experiment is described as follows: NVS_GPCR_h5HT2A: NovaScreen (NVS) G Protein-Coupled Receptor Assay for human Serotonin, 5-Hydroxytryptamine Receptor 2A (5HT2A) (AID 2283249). The procedure, abridged:
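Human cortex membranes, cell-free radioligand binding; filter-based scintillation read 1.5 h after dosing. Duplicate screen at 25 uM first; displacement of specific binding (loss of signal) versus DMSO.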

In experiment [7] the test system is guinea pig Muscarinic, Peripheral (Mperiperal) Receptor, Non-selective Binding, gene 100379235. The experiment is described as follows: NVS_GPCR_gMPeripheral_NonSelective: NovaScreen (NVS) G Protein-Coupled Receptor Assay for guinea pig Muscarinic, Peripheral (Mperiperal) Receptor, Non-selective Binding (AID 2283250). An outline of the steps: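 Guinea pig bladder membranes, radioligand binding read 1 h after dosing by filter scintillation counting; loss of signal vs DMSO. Primary duplicate screen at 25 uM, then concentration-response up to 50 uM.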

Experiment [8] has as its target human Serotonin, 5-Hydroxytryptamine Receptor 5A (5HT5A), HTR5A (gene 3361) (UniProt P47898). The experiment is described as follows: NVS_GPCR_h5HT5A: NovaScreen (NVS) G Protein-Coupled Receptor Assay for human Serotonin, 5-Hydroxytryptamine Receptor 5A (5HT5A) (AID 2283251). An outline of the steps: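 Cell-free radioligand displacement binding on HEK293-derived membrane protein, 1 h incubation, filter-based scintillation counting. Primary screen in duplicate at 25 uM, actives followed in concentration series; loss of signal fitted versus DMSO.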

Experiment [9] deals with guinea pig Opioid, Kappa 1 Receptor (OpiateK), OPRK1 (gene 100135587) (UniProt P41144). The experiment is described as follows: NVS_GPCR_gOpiateK: NovaScreen (NVS) G Protein-Coupled Receptor Assay for guinea pig Opioid, Kappa 1 Receptor (OpiateK) (AID 2283252).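 Further: radioligand displacement from kappa opioid receptor in guinea pig cerebellar membranes; active means reduced radioligand binding relative to DMSO.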 An outline of the steps:
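Guinea pig cerebellar membranes were incubated with a radioligand for 2 h after compound addition; bound radioactivity was read by filter-based scintillation counting. Loss of specific binding relative to DMSO baseline defined activity; primary screen at 25 uM in duplicate.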

Experiment [10] addresses human Adenosine A1 Receptor (AdoRA1), ADORA1 (gene 134) (UniProt P30542). The experiment is described as follows: NVS_GPCR_hAdoRA1: NovaScreen (NVS) G Protein-Coupled Receptor Assay for human Adenosine A1 Receptor (AdoRA1) (AID 2283254). The procedure, abridged: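 Hum. cortical membranes + radioligand, cmpd 1 h; filtration, scintillation count. Readout = decrease vs DMSO. Primary 25 uM dup; hits → conc. series.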

Experiment [11] deals with human Serotonin, 5-Hydroxytryptamine Receptor 7 (5HT7), HTR7 (gene 3363) (UniProt P34969). Kind of experiment: NVS_GPCR_h5HT7: NovaScreen (NVS) G Protein-Coupled Receptor Assay for human Serotonin, 5-Hydroxytryptamine Receptor 7 (5HT7) (AID 2283255).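 Further: hits reduce specific radioligand binding relative to DMSO.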 An outline of the steps:
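Radioligand displacement on membranes from CHO cells expressing human 5HT7, 1 h incubation, filter-based scintillation counting. Primary screen used a single 25 uM concentration in duplicate; actives were followed up in concentration series.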

The target in experiment [12] is rat Catechol-O-Methyl Transferase (COMT), Comt (gene 24267) (UniProt P22734). Kind of experiment: NVS_ENZ_rCOMT: NovaScreen (NVS) Enzymatic Assay for rat Catechol-O-Methyl Transferase (COMT) (AID 2283235). An outline of the steps:
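Cell-free enzyme activity with protein extracted from rat dorsal striatum, measured by HPLC with absorbance detection. Compounds screened at 25 uM in duplicate; actives then run in concentration-response up to 50 uM, loss of signal versus DMSO.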

The target in experiment [13] is rat Monoamine Oxidase, MAO-B, Peripheral (MAOBP), Maob (gene 25750) (UniProt P19643). The experiment is described as follows: NVS_ENZ_rMAOBP: NovaScreen (NVS) Enzymatic Assay for rat Monoamine Oxidase, MAO-B, Peripheral (MAOBP) (AID 2283242).
The target of experiment [14] is guinea pig Leukotriene D4 Receptor (LTD4), CYSLTR1 (gene 100135514) (UniProt Q2NNR5). The experiment is described as follows: NVS_GPCR_gLTD4: NovaScreen (NVS) G Protein-Coupled Receptor Assay for guinea pig Leukotriene D4 Receptor (LTD4) (AID 2283248). An outline of the steps:
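Radioligand displacement on guinea pig lung membranes, 1 h incubation, filtration and scintillation counting; DMSO as negative control. Duplicate 25 uM primary screen, then singleton concentration-response up to 50 uM.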

In experiment [15] the target is rat Constitutive Nitric Oxide Synthase (CNOS), Nos1 (gene 24598) (UniProt P29476). The experiment is described as follows: NVS_ENZ_rCNOS: NovaScreen (NVS) Enzymatic Assay for rat Constitutive Nitric Oxide Synthase (CNOS) (AID 2283236). The procedure, abridged: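 Enzyme activity in rat brain membrane preparation, read 1 h after dosing by filter-based radiometric scintillation counting. Primary screen in duplicate at 25 uM; actives (e.g., ≥30% inhibition) then run in concentration-response up to 50 uM.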

The target in experiment [16] is sheep Cyclooxygenase-1 (Cox1), PTGS1 (gene 443551) (UniProt P05979). Kind of experiment: NVS_ENZ_oCOX1: NovaScreen (NVS) Enzymatic Assay for sheep Cyclooxygenase-1 (Cox1) (AID 2283239).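 Further: actives reduce cyclooxygenase activity so potencies are for inhibitors.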 The procedure, abridged: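 Tested in duplicate at 25 uM, then in concentration series if active, against seminal vesicle extract from sheep. Enzyme activity was measured colorimetrically at 0.66 hour and normalised to DMSO.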

For experiment [17], the system named is rat Monoamine Oxidase, MAO-A, Peripheral (MAOAP), gene 29253. Kind of experiment: NVS_ENZ_rMAOAP: NovaScreen (NVS) Enzymatic Assay for rat Monoamine Oxidase, MAO-A, Peripheral (MAOAP) (AID 2283237). The procedure, abridged: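 Rat liver mitochondrial membranes served as the MAO-A source, with enzyme activity measured by radiometric scintillation counting 1.17 hours after dosing. Loss of signal was fitted against DMSO; primary screen used 25 uM in duplicate, follow-up used concentration series.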

Experiment [18] addresses rat Acetylcholinesterase (AChE), Ache (gene 83817) (UniProt P37136). Kind of experiment: NVS_ENZ_rAChE: NovaScreen (NVS) Enzymatic Assay for rat Acetylcholinesterase (AChE) (AID 2283233). The procedure, abridged: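 Rat brain membrane acetylcholinesterase activity measured colorimetrically 0.33 h after compound addition, loss of signal relative to DMSO. Primary screen in duplicate at 25 uM; actives re-run as concentration-response with 50 uM top concentration.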

From PubChem BioAssay (EPA / NIEHS) come the findings set out here.

Inconclusive results are not listed. A structure can be active in one record and inactive in another. Calls of active or inactive are those of the source. How the source made its calls: active means hit-call score of the fitted dose curve at least 0.9, where 1 is the maximum; inconclusive means response in the unintended direction; inactive means score below 0.9.

Sequence of sheep Cyclooxygenase-1 (Cox1), PTGS1 (gene 443551) (P05979 whole entry, looked up): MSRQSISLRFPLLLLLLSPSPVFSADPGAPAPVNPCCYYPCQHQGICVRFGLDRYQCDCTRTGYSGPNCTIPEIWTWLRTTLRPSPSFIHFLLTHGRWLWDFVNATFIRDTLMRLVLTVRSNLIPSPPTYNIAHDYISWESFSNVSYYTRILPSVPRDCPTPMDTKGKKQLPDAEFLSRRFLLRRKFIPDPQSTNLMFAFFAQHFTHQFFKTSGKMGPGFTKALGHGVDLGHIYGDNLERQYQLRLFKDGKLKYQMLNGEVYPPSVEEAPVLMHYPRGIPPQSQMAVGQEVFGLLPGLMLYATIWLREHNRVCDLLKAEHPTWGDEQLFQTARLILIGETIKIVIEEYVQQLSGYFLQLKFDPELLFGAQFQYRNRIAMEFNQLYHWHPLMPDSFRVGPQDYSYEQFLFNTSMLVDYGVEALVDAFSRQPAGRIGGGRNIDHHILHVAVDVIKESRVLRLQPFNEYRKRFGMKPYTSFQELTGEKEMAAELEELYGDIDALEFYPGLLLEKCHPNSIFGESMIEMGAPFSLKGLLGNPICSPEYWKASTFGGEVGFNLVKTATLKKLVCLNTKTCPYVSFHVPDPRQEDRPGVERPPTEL
Sequence of human Serotonin, 5-Hydroxytryptamine Receptor 7 (5HT7), HTR7 (gene 3363) (P34969 whole entry, looked up): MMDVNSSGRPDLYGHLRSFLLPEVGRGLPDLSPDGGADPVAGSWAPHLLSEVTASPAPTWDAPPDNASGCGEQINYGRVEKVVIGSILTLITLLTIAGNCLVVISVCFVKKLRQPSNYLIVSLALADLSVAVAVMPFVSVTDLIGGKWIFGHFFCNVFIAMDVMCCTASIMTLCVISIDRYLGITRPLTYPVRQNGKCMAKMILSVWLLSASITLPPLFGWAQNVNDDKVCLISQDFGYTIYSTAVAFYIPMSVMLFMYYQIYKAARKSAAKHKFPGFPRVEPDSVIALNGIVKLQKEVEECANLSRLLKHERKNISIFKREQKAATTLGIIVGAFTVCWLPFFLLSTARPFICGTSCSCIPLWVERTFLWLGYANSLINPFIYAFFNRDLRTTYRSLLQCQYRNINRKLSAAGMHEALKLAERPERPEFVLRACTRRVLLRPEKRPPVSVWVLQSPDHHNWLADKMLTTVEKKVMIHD
Sequence of human Serotonin, 5-Hydroxytryptamine Receptor 6 (5HT6), HTR6 (gene 3362) (P50406 whole entry, looked up): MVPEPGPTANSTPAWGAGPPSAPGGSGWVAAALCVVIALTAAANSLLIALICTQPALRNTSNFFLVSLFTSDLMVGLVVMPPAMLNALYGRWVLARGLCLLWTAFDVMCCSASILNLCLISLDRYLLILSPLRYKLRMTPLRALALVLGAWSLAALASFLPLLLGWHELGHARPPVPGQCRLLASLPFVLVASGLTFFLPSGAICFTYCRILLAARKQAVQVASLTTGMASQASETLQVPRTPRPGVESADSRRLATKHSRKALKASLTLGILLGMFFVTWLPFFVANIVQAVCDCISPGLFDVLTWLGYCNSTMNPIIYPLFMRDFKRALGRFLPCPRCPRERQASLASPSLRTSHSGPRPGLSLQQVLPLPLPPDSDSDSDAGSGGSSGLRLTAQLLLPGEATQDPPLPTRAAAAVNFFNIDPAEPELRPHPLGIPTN
Sequence of rat Monoamine Oxidase, MAO-B, Peripheral (MAOBP), Maob (gene 25750) (P19643 whole entry, looked up): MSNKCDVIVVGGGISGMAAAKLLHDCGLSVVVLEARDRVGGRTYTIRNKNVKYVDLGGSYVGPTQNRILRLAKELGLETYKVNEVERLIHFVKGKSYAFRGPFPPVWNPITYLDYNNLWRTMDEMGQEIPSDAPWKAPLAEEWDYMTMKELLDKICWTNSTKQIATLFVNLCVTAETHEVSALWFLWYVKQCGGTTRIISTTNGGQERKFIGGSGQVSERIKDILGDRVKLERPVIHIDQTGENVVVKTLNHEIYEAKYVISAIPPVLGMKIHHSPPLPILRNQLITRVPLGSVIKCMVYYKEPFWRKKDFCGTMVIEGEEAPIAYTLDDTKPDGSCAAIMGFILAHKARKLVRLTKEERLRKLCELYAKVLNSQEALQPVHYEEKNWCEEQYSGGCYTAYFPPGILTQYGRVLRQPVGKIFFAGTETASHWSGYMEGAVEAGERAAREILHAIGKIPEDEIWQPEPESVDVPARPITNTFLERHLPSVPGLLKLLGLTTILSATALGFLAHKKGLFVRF
Sequence of rat Monoamine Oxidase, MAO-B, Central (MAOBC), Maob (gene 25750) (P19643 whole entry, looked up): as above
Sequence of guinea pig Opioid, Kappa 1 Receptor (OpiateK), OPRK1 (gene 100135587) (P41144 whole entry, looked up): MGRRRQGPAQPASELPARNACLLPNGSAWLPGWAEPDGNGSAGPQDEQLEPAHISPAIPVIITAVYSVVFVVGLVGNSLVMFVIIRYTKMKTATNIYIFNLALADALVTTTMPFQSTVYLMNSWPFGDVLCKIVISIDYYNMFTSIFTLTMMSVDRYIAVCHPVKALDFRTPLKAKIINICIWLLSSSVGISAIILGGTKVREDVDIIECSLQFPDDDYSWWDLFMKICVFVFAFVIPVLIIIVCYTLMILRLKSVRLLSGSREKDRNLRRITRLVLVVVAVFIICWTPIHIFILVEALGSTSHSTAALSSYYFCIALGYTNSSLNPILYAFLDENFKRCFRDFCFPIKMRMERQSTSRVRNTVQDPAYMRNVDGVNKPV
Sequence of Adenosine receptor A1 (Bos taurus) (P28190 whole entry, looked up): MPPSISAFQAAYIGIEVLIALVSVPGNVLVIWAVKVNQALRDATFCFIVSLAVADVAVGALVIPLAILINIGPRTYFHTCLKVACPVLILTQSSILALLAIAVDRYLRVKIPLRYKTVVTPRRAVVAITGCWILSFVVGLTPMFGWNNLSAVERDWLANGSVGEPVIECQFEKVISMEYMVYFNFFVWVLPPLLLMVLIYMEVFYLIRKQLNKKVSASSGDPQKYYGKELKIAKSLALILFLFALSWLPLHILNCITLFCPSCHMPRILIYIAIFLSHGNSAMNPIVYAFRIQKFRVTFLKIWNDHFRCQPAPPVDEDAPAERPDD
Sequence of human Serotonin, 5-Hydroxytryptamine Receptor 5A (5HT5A), HTR5A (gene 3361) (P47898 whole entry, looked up): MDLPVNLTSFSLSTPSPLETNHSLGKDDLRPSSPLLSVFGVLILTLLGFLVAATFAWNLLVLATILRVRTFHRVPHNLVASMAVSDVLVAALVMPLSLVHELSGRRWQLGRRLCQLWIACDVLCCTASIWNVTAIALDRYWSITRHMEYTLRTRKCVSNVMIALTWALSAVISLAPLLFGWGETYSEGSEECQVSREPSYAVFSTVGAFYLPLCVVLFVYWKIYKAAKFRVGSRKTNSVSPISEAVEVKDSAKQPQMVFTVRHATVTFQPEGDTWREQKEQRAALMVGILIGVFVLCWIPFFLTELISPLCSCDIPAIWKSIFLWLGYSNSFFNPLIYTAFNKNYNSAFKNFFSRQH
Sequence of human Adenosine A1 Receptor (AdoRA1), ADORA1 (gene 134) (P30542 whole entry, looked up): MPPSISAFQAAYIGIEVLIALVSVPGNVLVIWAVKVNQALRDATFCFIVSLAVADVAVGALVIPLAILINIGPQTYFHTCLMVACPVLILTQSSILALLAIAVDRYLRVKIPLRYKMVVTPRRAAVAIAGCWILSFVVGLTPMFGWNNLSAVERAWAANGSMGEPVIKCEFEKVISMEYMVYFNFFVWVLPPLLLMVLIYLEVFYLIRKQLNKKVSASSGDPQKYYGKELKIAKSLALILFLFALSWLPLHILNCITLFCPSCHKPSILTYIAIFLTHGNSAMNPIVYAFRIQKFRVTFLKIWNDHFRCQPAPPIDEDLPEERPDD
Sequence of human Serotonin, 5-Hydroxytryptamine Receptor 2A (5HT2A), HTR2A (gene 3356) (P28223 whole entry, looked up): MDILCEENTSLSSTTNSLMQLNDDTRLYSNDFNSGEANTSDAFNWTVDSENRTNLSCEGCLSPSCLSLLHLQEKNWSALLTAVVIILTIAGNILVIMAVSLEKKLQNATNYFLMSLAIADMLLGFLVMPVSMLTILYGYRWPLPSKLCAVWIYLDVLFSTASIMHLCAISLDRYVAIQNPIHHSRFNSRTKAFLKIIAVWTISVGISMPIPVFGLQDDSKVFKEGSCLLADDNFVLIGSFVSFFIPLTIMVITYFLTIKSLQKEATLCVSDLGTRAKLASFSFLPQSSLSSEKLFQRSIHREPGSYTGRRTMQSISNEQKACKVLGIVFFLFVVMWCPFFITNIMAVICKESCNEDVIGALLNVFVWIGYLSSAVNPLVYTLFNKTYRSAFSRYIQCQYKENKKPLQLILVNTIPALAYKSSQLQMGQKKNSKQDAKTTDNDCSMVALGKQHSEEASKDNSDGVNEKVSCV
Sequence of guinea pig Leukotriene D4 Receptor (LTD4), CYSLTR1 (gene 100135514) (Q2NNR5 whole entry, looked up): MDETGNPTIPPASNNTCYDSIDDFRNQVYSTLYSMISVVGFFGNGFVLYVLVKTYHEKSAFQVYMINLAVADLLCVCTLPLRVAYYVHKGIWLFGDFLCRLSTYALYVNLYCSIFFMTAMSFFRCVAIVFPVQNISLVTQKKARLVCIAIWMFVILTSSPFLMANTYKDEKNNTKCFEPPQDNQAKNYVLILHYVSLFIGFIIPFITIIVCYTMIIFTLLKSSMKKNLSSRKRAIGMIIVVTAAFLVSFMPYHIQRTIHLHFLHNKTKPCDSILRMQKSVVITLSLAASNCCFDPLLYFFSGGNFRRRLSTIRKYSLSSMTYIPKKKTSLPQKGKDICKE

Regarding `CCOCCOC(C)=O`, the molecule was called inactive in experiment [1].
Regarding `Cc1ccccc1O`, the molecule was called inactive in experiment [2].
One may read the AC50 as the midpoint of the concentration-response curve, whichever way the signal moves. On to `Oc1ccc(Cl)cc1Cl`, for which, in experiment [1], the AC50 was 7.6 µM (active). The result in experiment [3] and in experiment [4] was inactive.
For `Oc1ccc(C(c2ccc(O)cc2)(C(F)(F)F)C(F)(F)F)cc1`, the AC50 in [5] was 0.436 µM (active); in experiment [6], 10.4 µM (active); in [7], 13.6 µM (active); in experiment [8], 8.39 µM (active); in experiment [9], 14 µM (active); in experiment [4] it was 0.352 µM (active). The AC50 is 16.6 µM (active) in experiment [10] and 5.73 µM (active) in experiment [11].
On to `Cc1ccccc1CO[C@@H]1C[C@@]2(C(C)C)CC[C@]1(C)O2`, for which, in experiment [12], the molecule was classed as inactive.
For the molecule `O=S(=O)(O)C(F)(F)C(F)(F)C(F)(F)C(F)(F)C(F)(F)C(F)(F)F`, the AC50 in experiment [5] is 10.8 µM (active).
For `Clc1ccc(Cl)cc1`, the result in experiment [2] was inactive.
In the case of `CC1=C2C[C@H]3[C@@H](CC=C4C[C@@H](O)CC[C@@]43C)[C@@H]2CC[C@]12O[C@@H]1C[C@H](C)CN[C@H]1[C@H]2C`, the outcome in experiment [13] was inactive. Further, the concentration at half-maximal activity (AC50) in experiment [9] is 1.33 µM (active).
Turning to `NS(=O)(=O)C(F)(F)C(F)(F)C(F)(F)C(F)(F)C(F)(F)C(F)(F)C(F)(F)C(F)(F)F`, the half-maximal activity concentration (AC50) in [2] is 13.1 µM (active).
Take `Oc1c(Cl)c(Cl)c(Cl)c(Cl)c1Cl`: the AC50 in experiment [3] was 15.5 µM (active); in experiment [9] it was 12.6 µM (active). In addition, the molecule was called inactive in [2], in experiment [14], in experiment [9] and in experiment [10].
For the molecule `CN(C)CCO`, the molecule was called inactive in experiment [15].
Turning to `Clc1ccc(C(c2ccccc2Cl)C(Cl)(Cl)Cl)cc1` (stereo not drawn), the molecule was classed as inactive in experiment [16].
On to `Cc1cc(O)ccc1Cl`, for which the concentration at half-maximal activity (AC50) was 19.1 µM (active) in experiment [17], 13.6 µM (active) in [1], 25 µM (active) in experiment [13] and 18.5 µM (active) in experiment [3].
For the molecule `CCCCCCCCCc1ccc(O)cc1`, the result in experiment [16] was inactive.
`CC(C)(O)C(=O)Nc1ccc([N+](=O)[O-])c(C(F)(F)F)c1`: the AC50 in [1] was 12.1 µM (active). Further, the molecule was called inactive in experiment [13] and in [9].
Regarding `COc1ccc(O)c(C(C)(C)C)c1`, the result in experiment [8] and in experiment [11] was inactive. The AC50 in experiment [4] is 25 µM (active).
In the case of `O=C(N[C@H]1CN2CCC1CC2)c1cc2ccoc2cn1`, the call in [7] and in experiment [9] was inactive.
In the case of `C[C@]12CCC(=O)C=C1CC[C@@H]1[C@@H]2CC[C@]2(C)C(=O)CC[C@@H]12`, the AC50 in [18] was 24.4 µM (active). The molecule was classed as inactive in [9] and in experiment [11].
